The nature of test [1]: qHTS assay to identify small molecule antagonists of the sonic hedgehog signaling (Shh) pathway (AID 1259369; calls by dose curve; note: nearly all actives have a fitted effect of over 45% in size). The procedure, abridged:
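Stable Gli1-Luc reporter NIH/3T3 clone; quantitative HTS in stimulated mode with conditioned medium. Luminescence measured after 24hr compound treatment at 37 C.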

Test [2] has as its target Estrogen receptor beta (Homo sapiens) (UniProt Q92731). The test is described as follows: qHTS assay to identify small molecule agonists of the estrogen receptor beta (ER-beta) signaling pathway (AID 1259377; active = well fitted activation curve with a large enough effect in the signal ratio in the repeat runs, not every such curve was filed as active; the % refers to the signal ratio). The method in brief: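 HEK293T ER-beta-UAS-bla; 2% charcoal-stripped FBS; cells pre-incubated 6 hr, compound 16 hr, 37C/5% CO2; LiveBLAzer B/G FRET substrate 2 h RT; fluorescence intensity read.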
In general terms: Quantitative high-throughput screening tests each substance at several concentrations.

Test [3] shares this target. The experiment in a line: qHTS assay to identify small molecule antagonists of the estrogen receptor beta (ER-beta) signaling pathway (AID 1259378; active = well fitted inhibition curve with a large enough effect in the signal ratio in the repeat runs, not every such curve was filed as active; the % refers to the signal ratio; note: potency is the fitted concentration of half-maximal effect). The procedure, abridged: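 Antagonist mode: compounds added to beta-lactamase reporter HEK293T ER-beta-UAS cells stimulated with E2 (1nM final), 16 hr at 37C. LiveBLAzer B/G FRET substrate, 2 hours room temperature, fluorescence read-out.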

Test [4] is described as follows: qHTS assay to identify small molecule agonists of the androgen receptor (AR) signaling pathway in the presence of an antagonist - cell viability counter screen (AID 1259379).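 Note: MDA-kb2 human breast cancer cells carrying an MMTV luciferase reporter; series mostly up to about 92 µM; nearly all actives have a fitted effect of over 25% in size.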 The procedure, abridged: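 Nilutamide-containing (3.0uM final) MDA-kb2 cultures, 3,000 cells/well, were treated with compounds across 15 concentrations. After 16 hr at 37C with no CO2, cell viability was determined by CellTiter-Fluor fluorescence in the luciferase assay wells.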

The nature of test [5]: qHTS assay to identify small molecule agonists of the estrogen receptor beta (ER-beta) signaling pathway - cell viability counter screen (AID 1259380). Note: nearly all actives have a fitted effect of over 30% in size. Note: potency is the fitted concentration of half-maximal effect. The method in brief:
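Steps: plate ER-beta-UAS-bla HEK293T cells, rest 6 hr; add compounds in DMSO; incubate 16 hr at 37C, 5% CO2; add FRET substrate 2 hr; add CellTiter-Glo, wait 30 min at room temperature; read luminescence.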

Test [6] has as its target Estrogen receptor (Homo sapiens) (UniProt P03372). The experiment in a line: qHTS assay to identify small molecule agonists of the estrogen receptor alpha (ER-alpha) signaling pathway in the presence of an antagonist (AID 1259383; calls by dose curve; note: nearly all actives have a fitted effect of over 15% in size; note: potency is the fitted concentration of half-maximal effect; for activation: top concentration of the series differs between compounds). The method in brief: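 Readout was ERE-driven luciferase luminescence in VM7Luc4E2 cells, which express full-length ER-alpha endogenously. Compounds were tested at 15 concentrations for 22hr alongside 10.0nM ICI-182,780 (final concentration).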

Test [7] is described as follows: qHTS assay to identify small molecule agonists of the estrogen receptor alpha (ER-alpha) signaling pathway in the presence of an antagonist - cell viability counter screen (AID 1259386).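 Note: series mostly up to about 92 µM; cells exposed to compounds for 22 h at 37 °C before the viability read; nearly all actives have a fitted effect of over 30% in size.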 The method in brief: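 In this counter screen, compound effects on VM7Luc4E2 viability were tested in the presence of the antagonist ICI-182,780 at 10.0nM final. Compounds were dosed at 15 concentrations, exposure lasted 22hr, and the CellTiter-Fluor signal was read.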

Test [8] in a line: qHTS assay to identify small molecule antagonists of the progesterone receptor (PR) signaling pathway - cell viability counter screen (AID 1346798). Note: series mostly up to about 92 µM; nearly all actives have a fitted effect of over 50% in size. The procedure, abridged: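 HEK293T PR-UAS-bla, 2% charcoal-stripped FBS; 4 hr pre-plate; cpd + R5020, 16 h 37C; LiveBLAzer read first; then CellTiter-Glo 30 min RT, luminescence.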
Test [9] is described as follows: qHTS assay to identify small molecule agonists of the progesterone receptor (PR) signaling pathway - cell viability counter screen (AID 1346799; calls by dose curve; note: nearly all actives have a fitted effect of over 45% in size). The procedure, abridged: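 Luminescence from CellTiter-Glo, added after the beta-lactamase FRET read in the same wells, gave cytotoxicity in PR-UAS-bla HEK293T cells treated with compounds for 16 hr at 37C.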
Test [10] in a line: qHTS assay to identify small molecule antagonists of the TGF-beta/Smad signaling pathway - cell viability counter screen (AID 1346824). Note: nearly all actives have a fitted effect of over 50% in size. The procedure, abridged:
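Cytotoxicity counter-screen run in the same wells as the beta-lactamase Smad reporter read: CellTiter-Glo luminescence after 30 min at room temperature. HEK 293T SBE-bla cells had 5 hr compound exposure at 37 C with TGF-beta1 (0.25 ng/mL stock).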

A short description of test [11]: qHTS assay to identify small molecule agonists of the TGF-beta/Smad signaling pathway - cell viability counter screen (AID 1346829). Note: top concentration of the series differs between compounds; nearly all actives have a fitted effect of over 45% in size. The method in brief: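 HEK 293T SBE-bla line, 5 hr compound exposure at 37 C, multiplexed CellTiter-Glo viability read by luminescence.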
A short description of test [12]: qHTS assay to identify small molecule agonists of the TGF-beta/Smad signaling pathway (AID 1346859; active = well fitted activation curve with a large enough effect in the signal ratio in the repeat runs, not every such curve was filed as active; the % refers to the signal ratio; note: series mostly up to about 77 µM). The method in brief: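 SBE-bla HEK 293T, 4,000 cells/well, plated o/n; cpd in DMSO, 5 hr, 37 C/5% CO2; B/G FRET substrate 2 hr RT; ex 405, em 460/530 nm.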
Test [13] is described as follows: qHTS assay to identify small molecule antagonists of the estrogen receptor beta (ER-beta) signaling pathway - cell viability counter screen (AID 1259382). Note: series mostly up to about 92 µM; nearly all actives have a fitted effect of over 55% in size. The procedure, abridged: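 Viability is scored by CellTiter-Glo luminescence (30 min, room temperature) in ER-beta-UAS-bla HEK293T wells already read for reporter fluorescence. Compound exposure lasts 16 hr at 37C alongside 1nM 17-beta-estradiol in charcoal-stripped serum medium.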

The nature of test [14]: qHTS assay to identify small molecule agonists or antagonists of the thyroid stimulating hormone receptor (TSHR) signaling pathway - wild type cell line counter screen (AID 1259384; calls by dose curve). The procedure, abridged: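 Counter screen in untransfected Hek293: compounds (15-point titration, triplicate) plus phosphodiesterase inhibitor Ro20-1724 added after 18 h plating; 30 min RT. Intracellular cAMP via competitive d2/cryptate immunoassay, 1 h incubation.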

The target of test [15] is Thyrotropin receptor (Homo sapiens) (UniProt P16473). The test is described as follows: qHTS assay to identify small molecule antagonists of the thyroid stimulating hormone receptor (TSHR) signaling pathway (AID 1259385; calls by dose curve; note: nearly all actives have a fitted effect of over 20% in size). The method in brief:
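Antagonist mode: compound-treated TSHR-expressing HEK293 cells were stimulated with 1.5 ng/mL TSH (final) in presence of Ro20-1724 for 30 min at RT. HTRF cAMP detection after 1 h; each compound tested at 15 concentrations, triplicate.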

Test [16] concerns the target Progesterone receptor (Homo sapiens) (UniProt P06401). The test is described as follows: qHTS assay to identify small molecule agonists of the progesterone receptor (PR) signaling pathway (AID 1346784; calls by dose curve; note: nearly all actives have a fitted effect of over 30% in size). The method in brief: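 Beta-lactamase reporter read-out: after 16 hr compound treatment at 37C and a further 2 hr at room temperature with LiveBLAzer B/G FRET substrate, fluorescence was measured in PR-UAS-bla HEK 293T cells grown in 2% charcoal-stripped serum.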

The target is the same in test [17]. The test is described as follows: qHTS assay to identify small molecule antagonists of the progesterone receptor (PR) signaling pathway (AID 1346795; active = well fitted inhibition curve with a large enough effect in the signal ratio in the repeat runs, not every such curve was filed as active; the % refers to the signal ratio; note: potency is the fitted concentration of half-maximal effect). The method in brief: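 Read-out is fluorescence from the LiveBLAzer B/G FRET substrate, cleaved by a UAS-controlled beta-lactamase in PR-UAS-bla HEK293T cells after 16 hr exposure to compound plus 1 nM promegestone (final), followed by 2 hr at room temperature.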

For test [18], the target named is Androgen receptor (Homo sapiens) (UniProt P10275). The test is described as follows: qHTS assay to identify small molecule agonists of the androgen receptor (AR) signaling pathway in the presence of an antagonist (AID 1259381; calls by dose curve; note: nearly all actives have a fitted effect of over 15% in size; note: potency is the fitted concentration of half-maximal effect). The method in brief:
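Reporter-gene luminescence from MDA-kb2 cells exposed 16hr at 37C (0% CO2) to 15-point compound titrations with 3.0uM final nilutamide as AR antagonist.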

In test [19] the target is Thyrotropin-releasing hormone receptor (Homo sapiens) (UniProt P34981). The experiment in a line: qHTS assay to identify small molecule antagonists of the thyrotropin-releasing hormone receptor (TRHR) signaling pathway (AID 1346877; active = well fitted inhibition curve with a large enough effect in the repeat runs, not every such curve was filed as active; note: series mostly up to about 51 µM). The procedure, abridged:
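Kinetic fluorescence (3 min, 1 s resolution) following stimulation with TRH at 1 nM final; HEK293 cells bearing human TRHR; 5 min compound preincubation at RT; concentration-response over 15 points, triplicates.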

For test [20] the target is unchanged. The experiment in a line: qHTS assay to identify small molecule agonists of the thyrotropin-releasing hormone receptor (TRHR) signaling pathway (AID 1346891; calls by dose curve; note: series mostly up to about 58 µM). The procedure, abridged: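 Intracellular calcium rise, read as fluorescence every second for 3 min, served as the agonist signal in dye-loaded HEK293 cells expressing TRHR; each compound ran at 15 concentrations in triplicate.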

These results are taken from PubChem BioAssay (Tox21).

Values joined by “and” are separate entries in the source; they are usually repeats but may differ in a detail not shown here. Equal entries are not always repeated. Inconclusive results are not listed. Active and inactive are the calls of the source. Unless noted, calls come from the whole dose curve; as a rule, active = well fitted curve in the direction sought with a large enough effect in the repeat runs; inconclusive = weak or mixed curves; inactive = no such curve, though single readings can be large; an effect the other way counts as inactive or inconclusive.

Sequence of Progesterone receptor (Homo sapiens) (P06401 whole entry, looked up): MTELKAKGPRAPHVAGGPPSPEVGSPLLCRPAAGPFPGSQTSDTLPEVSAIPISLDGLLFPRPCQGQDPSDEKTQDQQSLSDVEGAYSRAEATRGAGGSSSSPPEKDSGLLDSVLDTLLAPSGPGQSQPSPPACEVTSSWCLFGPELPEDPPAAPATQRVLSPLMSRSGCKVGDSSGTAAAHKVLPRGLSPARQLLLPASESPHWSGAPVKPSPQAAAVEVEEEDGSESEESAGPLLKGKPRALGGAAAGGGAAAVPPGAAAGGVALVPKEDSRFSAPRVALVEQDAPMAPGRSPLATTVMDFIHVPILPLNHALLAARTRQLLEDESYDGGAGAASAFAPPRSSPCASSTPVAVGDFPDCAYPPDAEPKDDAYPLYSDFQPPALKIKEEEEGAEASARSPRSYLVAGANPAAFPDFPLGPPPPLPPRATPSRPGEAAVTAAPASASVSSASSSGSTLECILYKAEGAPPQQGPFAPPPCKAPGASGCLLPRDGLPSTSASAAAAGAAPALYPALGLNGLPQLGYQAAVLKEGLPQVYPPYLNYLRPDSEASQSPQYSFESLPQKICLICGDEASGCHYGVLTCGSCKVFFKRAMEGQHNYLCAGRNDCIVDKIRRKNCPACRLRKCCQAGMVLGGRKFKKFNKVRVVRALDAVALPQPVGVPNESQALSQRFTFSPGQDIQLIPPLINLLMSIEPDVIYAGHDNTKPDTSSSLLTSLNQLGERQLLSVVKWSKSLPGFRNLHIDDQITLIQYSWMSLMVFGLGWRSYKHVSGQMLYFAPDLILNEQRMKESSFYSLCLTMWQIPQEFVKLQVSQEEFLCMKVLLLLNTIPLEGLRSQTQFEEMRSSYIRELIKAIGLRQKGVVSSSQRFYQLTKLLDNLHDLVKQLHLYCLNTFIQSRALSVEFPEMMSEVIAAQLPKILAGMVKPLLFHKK
Sequence of Estrogen receptor beta (Homo sapiens) (Q92731 whole entry, looked up): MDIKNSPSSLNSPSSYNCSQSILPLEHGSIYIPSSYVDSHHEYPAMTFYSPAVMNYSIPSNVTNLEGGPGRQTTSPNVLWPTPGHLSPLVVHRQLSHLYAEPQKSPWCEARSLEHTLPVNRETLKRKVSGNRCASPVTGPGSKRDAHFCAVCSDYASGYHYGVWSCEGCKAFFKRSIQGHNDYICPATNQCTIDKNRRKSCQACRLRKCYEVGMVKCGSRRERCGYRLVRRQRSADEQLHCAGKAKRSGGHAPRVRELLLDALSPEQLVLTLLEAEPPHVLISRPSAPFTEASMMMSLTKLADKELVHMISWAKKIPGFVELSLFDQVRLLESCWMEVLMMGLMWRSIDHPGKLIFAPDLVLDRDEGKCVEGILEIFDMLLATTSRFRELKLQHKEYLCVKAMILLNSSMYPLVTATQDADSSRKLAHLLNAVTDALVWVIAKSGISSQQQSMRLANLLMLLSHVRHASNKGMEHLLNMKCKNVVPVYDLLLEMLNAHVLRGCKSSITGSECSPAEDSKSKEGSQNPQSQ
Sequence of Thyrotropin-releasing hormone receptor (Homo sapiens) (P34981 whole entry, looked up): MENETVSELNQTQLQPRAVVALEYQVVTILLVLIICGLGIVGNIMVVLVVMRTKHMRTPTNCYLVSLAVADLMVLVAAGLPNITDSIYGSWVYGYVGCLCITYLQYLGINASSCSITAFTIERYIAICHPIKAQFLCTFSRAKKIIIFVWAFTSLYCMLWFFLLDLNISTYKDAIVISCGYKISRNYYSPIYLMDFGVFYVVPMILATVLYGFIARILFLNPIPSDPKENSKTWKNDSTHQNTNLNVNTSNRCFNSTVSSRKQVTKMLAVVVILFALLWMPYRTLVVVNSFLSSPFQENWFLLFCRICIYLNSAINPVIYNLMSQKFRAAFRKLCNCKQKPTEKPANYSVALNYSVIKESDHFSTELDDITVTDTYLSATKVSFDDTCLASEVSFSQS
Sequence of Estrogen receptor (Homo sapiens) (P03372 whole entry, looked up): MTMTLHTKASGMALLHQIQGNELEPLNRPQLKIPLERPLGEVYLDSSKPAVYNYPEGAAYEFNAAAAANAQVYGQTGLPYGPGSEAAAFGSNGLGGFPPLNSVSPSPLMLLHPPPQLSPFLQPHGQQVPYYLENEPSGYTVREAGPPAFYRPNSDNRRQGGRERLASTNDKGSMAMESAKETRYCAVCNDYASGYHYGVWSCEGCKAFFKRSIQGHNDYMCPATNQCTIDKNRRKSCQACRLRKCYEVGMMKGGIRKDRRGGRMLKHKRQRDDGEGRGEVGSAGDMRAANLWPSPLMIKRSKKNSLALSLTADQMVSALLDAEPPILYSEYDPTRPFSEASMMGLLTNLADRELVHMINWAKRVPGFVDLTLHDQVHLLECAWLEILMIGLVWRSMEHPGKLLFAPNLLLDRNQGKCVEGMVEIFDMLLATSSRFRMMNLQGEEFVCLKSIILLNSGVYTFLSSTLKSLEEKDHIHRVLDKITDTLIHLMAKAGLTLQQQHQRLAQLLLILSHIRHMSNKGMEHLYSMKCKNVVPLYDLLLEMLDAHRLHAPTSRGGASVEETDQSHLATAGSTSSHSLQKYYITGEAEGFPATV
Sequence of Thyrotropin receptor (Homo sapiens) (P16473 whole entry, looked up): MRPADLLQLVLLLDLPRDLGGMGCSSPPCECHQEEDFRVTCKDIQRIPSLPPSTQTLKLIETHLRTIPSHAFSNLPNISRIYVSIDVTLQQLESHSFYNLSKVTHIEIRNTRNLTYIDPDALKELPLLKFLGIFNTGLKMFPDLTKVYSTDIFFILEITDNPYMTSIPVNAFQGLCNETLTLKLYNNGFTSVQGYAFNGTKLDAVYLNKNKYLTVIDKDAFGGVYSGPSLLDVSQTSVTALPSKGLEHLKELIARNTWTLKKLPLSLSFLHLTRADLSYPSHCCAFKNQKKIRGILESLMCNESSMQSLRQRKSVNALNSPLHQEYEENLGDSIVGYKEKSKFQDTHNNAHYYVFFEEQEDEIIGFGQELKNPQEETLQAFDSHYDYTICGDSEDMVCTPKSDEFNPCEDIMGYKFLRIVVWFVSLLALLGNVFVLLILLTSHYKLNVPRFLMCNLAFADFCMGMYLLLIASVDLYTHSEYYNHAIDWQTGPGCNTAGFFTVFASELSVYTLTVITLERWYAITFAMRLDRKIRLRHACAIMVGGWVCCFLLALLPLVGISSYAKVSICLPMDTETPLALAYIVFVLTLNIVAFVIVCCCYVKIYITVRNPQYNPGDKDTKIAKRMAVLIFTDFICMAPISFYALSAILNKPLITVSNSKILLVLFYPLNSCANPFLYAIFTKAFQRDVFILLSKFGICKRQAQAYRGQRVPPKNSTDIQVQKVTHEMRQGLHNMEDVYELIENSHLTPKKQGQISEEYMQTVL
Sequence of Androgen receptor (Homo sapiens) (P10275 whole entry, looked up): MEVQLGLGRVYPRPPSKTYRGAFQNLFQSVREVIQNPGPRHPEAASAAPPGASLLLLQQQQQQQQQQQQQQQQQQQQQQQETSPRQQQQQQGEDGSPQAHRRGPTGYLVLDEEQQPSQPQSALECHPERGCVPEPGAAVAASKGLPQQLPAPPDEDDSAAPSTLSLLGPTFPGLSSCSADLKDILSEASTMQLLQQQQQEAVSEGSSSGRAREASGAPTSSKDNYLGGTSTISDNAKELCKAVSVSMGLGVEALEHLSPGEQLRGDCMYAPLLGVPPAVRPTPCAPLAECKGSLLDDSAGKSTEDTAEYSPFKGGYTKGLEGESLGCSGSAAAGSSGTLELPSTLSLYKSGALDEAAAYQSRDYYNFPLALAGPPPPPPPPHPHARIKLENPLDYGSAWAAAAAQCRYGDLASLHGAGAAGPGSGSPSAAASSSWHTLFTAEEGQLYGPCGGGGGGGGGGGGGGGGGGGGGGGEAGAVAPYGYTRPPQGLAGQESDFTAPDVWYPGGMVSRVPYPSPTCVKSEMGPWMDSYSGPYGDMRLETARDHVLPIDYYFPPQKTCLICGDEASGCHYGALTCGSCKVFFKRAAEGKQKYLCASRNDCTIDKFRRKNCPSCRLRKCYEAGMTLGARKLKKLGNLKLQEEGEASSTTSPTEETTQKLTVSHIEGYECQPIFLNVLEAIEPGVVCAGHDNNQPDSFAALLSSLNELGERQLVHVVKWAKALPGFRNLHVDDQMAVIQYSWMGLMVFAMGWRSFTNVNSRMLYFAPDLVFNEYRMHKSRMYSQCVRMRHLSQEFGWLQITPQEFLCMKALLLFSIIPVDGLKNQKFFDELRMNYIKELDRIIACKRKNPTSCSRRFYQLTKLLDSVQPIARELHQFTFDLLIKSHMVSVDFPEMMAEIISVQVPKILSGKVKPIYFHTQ

Take `Cc1cc(C)c(C2=C(OC(=O)CC(C)(C)C)C3(CCCC3)OC2=O)c(C)c1`: the Potency result in [1], in test [2], in test [3], in test [4], in test [5] and in [6] was “inactive” in each case. For the same compound, the Potency result in [7], in test [8], in [9], in [10] and in test [11] was “inactive” throughout. Moreover, the compound was classed as inactive in test [12].
On to `c1ccc(OCC2CO2)cc1` (stereo not given), for which the Potency entry in test [1], in [2], in test [3], in test [4], in test [5] and in [13] was “inactive” each time. Besides, the Potency result in [15], in test [7], in test [16], in test [17], in test [8] and in test [9] was “inactive” throughout. Also, the Potency entry in test [10] and in test [11] was “inactive” each time. In addition, the compound was called inactive in test [14] and in test [12].
`CC(C)CBr`: the Potency result in [1], in test [2], in [3], in test [4], in test [5] and in test [13] was “inactive” throughout. In addition, the Potency entry in [6], in test [15], in test [16], in test [17], in test [8] and in test [9] was “inactive” throughout. Further, the Potency entry in [10], in test [11], in test [19] and in [20] was “inactive” throughout. Further, the Potency in test [18] is 0.386 µM (active). The result in [14] and in test [12] was inactive.
As to `ClC1=C(Cl)[C@]2(Cl)[C@@H]3[C@@H](Cl)[C@H](Cl)C[C@@H]3[C@@]1(Cl)C2(Cl)Cl`, the Potency entry in test [1], in test [2], in test [3], in test [5], in test [18] and in test [13] was “inactive” in each case. Besides, the Potency result in test [16], in test [17], in [8], in test [10], in test [11] and in test [19] was “inactive” each time. The compound was classed as inactive in test [12].
Take `c1ccc(Nc2ccc3ccccc3c2)cc1`: the Potency result in [1], in test [2], in test [4], in test [15], in test [7] and in [16] was “inactive” in each case. Further, the Potency entry in test [8], in [9], in test [10], in test [19] and in test [20] was “inactive” each time. In addition, the Potency in test [3] is 54.2 µM (active) and 48.6 µM (active); in test [5], 68.2 µM (active); in test [6] it was 8.63 µM (active); in test [17] it was 17.2 µM (active). Also, the outcome in [12] was inactive.
Regarding `ClCc1ccccc1CCl`, the Potency result in test [1], in test [2], in [3], in test [5], in test [13] and in [6] was “inactive” each time. The Potency result in test [15], in [16], in test [8], in test [9], in test [10] and in test [11] was “inactive” each time. Further, the Potency result in test [19] and in [20] was “inactive” in each case. The compound was called inactive in test [14] and in test [12].
In the case of `O=[N+]([O-])c1cc(Cl)ccc1Cl`, the Potency result in [1], in test [2], in test [3], in test [4], in test [5] and in test [18] was “inactive” in each case. In addition, the Potency entry in test [13], in [6], in [15], in test [7], in [16] and in test [8] was “inactive” in each case. In addition, the Potency entry in [9], in test [10], in test [11], in test [19] and in [20] was “inactive” in each case. For the same compound, in [12], the result was inactive.
